PubChem BioAssay
The source made the active and inactive calls. Unless noted, no rule for the calls is given here.

Experiments:
[1] = A549 cell viability effects, profiling panel, calcein-AM fluorescence, 48 h, basal (AID 1162); details: higher = more signal; also: test concentration not given here
[2] = adipocyte viability effects, profiling panel, cell-based, 3T3-L1 adipocytes, calcein-AM fluorescence, 48 h, basal (AID 1163); details: 3T3-L1 adipocytes viability, higher = more signal; also: test concentration not given here
[3] = HepG2 cell viability effects, profiling panel, calcein-AM fluorescence, 48 h, basal (AID 1164); details: higher = more signal; also: test concentration not given here
[4] = MM1S cell viability effects, profiling panel, calcein-AM fluorescence, 48 h, basal (AID 1165); details: higher = more signal;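 also: viability of MM1S multiple myeloma cells under basal unstimulated conditions; test concentration not given here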
[5] = basal RPMI8226 viability, no added stimulus, profiling panel, cell-based, calcein-AM fluorescence, 48 h, PK04 Diversity Set (AID 1166); details: RPMI8226 myeloma viability, higher = more signal;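 also: cells grown under basal conditions without added stimulus; test concentration not given here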
[6] = basal HepG2 mitochondrial membrane potential changes, profiling panel, cell-based, JC-1 fluorescence, 24 h, 100 nL compound (AID 1167); details: higher = more signal; also: test concentration not given here
[7] = basal 3T3-L1 adipocyte mitochondrial potential changes, profiling panel, cell-based, JC-1 fluorescence, 3T3-L1 adipocytes, 24 h, 100 nL compound (AID 1168); details: JC-1 mitochondrial fluorescence, higher = more signal, called active from +8 up or from −8 down; also: test concentration not given here
[8] = basal RPMI8226 mitochondrial membrane potential changes, profiling panel, cell-based, JC-1 fluorescence, 24 h, 100 nL compound (AID 1169); details: RPMI8226 myeloma, JC-1 mitochondrial potential fluorescence, higher = more signal; also: test concentration not given here
[9] = basal MM1S mitochondrial membrane potential changes, profiling panel, cell-based, JC-1 fluorescence, 24 h, 100 nL compound (AID 1170); details: higher = more signal; also: test concentration not given here
[10] = A549 lung cancer cell viability effects, profiling panel, resazurin fluorescence, 24 h, PK04 Diversity Set (AID 1171); details: higher = more signal, called active from +8 up or from −8 down; also: test concentration not given here
[11] = HepG2 liver cancer cell viability effects, profiling panel, resazurin fluorescence, 24 h, PK04 Diversity Set (AID 1172); details: higher = more signal; also: test concentration not given here
[12] = basal S. cerevisiae growth modulation, no modifier, primary screen, OD600, strain BY4716, 24 h, basal condition (AID 1173); details: OD600, 24 h, higher = more signal, called active from +8 up or from −8 down
[13] = MM1S myeloma cell viability, profiling panel, resazurin fluorescence, basal, 24 h, PK04 Diversity Set (AID 1174); details: higher = more signal, called active from +8 up or from −8 down;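 also: MM1S multiple myeloma cell line; test concentration not given here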
[14] = molecular target: Dihydroorotate dehydrogenase (quinone), mitochondrial (Plasmodium falciparum (isolate 3D7)) (UniProt Q08210); test: PfDHODH enzyme inhibitors, primary screen, biochemical, C-terminal His tag, absorbance 600 nm (AID 1175); details: DCIP absorbance 600 nm, higher = more signal, called active from +8 up or from −8 down;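 also: recombinant parasite enzyme with a five histidine tag at its C terminus; test concentration not given here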
[15] = P. aeruginosa biofilm formation inhibitors, primary screen, strain PAO1, LB-PBS medium, absorbance 600 nm (AID 1176); also: test concentration not given here; details: P. aeruginosa PAO1 growth/biofilm, A600, 12 h; higher = more signal
[16] = S. cerevisiae RM11-1a growth modifiers, primary screen, strain RM11-1a, OD600, basal, 24 h (AID 1177); details: OD600, 24 h, higher = more signal, called active from +8 up or from −8 down;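 also: cultures grown under basal conditions with no added stressor; test concentration not given here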
[17] = E. coli acrAB mutant growth effects, primary screen, E. coli filamentation inducers, strain DRC39, OD650, 24 h (AID 1178); details: higher = more signal, called active from +8 up or from −8 down;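 also: growth measured as culture turbidity by optical density at 650 nm; test concentration not given here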
[18] = E. coli acrAB mutant growth effects, primary screen, E. coli filamentation inducers, strain DRC39, OD650, 48 h (AID 1179);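 also: screen aims at cell division blockers that make cells filament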; details: E. coli DRC39 delta-acrAB growth, higher = more signal, called active from +8 up or from −8 down
[19] = RPMI8226 myeloma cell viability, profiling panel, resazurin fluorescence, basal, 24 h, PK04 Diversity Set (AID 1180); details: higher = more signal;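 also: RPMI8826 multiple myeloma cell line at 5000 cells per well; test concentration not given here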
[20] = molecular target: E3 ubiquitin-protein ligase XIAP (Homo sapiens) (UniProt P98170); test: XIAP binders, primary screen, biophysical, small-molecule microarray, fluorescence 635 nm (AID 1181); details: small-molecule microarray binding, higher = more signal;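 also: score merges 667 nm emission and signal to noise over triplicate slides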
Sequence of E3 ubiquitin-protein ligase XIAP (Homo sapiens) (P98170 whole entry, looked up): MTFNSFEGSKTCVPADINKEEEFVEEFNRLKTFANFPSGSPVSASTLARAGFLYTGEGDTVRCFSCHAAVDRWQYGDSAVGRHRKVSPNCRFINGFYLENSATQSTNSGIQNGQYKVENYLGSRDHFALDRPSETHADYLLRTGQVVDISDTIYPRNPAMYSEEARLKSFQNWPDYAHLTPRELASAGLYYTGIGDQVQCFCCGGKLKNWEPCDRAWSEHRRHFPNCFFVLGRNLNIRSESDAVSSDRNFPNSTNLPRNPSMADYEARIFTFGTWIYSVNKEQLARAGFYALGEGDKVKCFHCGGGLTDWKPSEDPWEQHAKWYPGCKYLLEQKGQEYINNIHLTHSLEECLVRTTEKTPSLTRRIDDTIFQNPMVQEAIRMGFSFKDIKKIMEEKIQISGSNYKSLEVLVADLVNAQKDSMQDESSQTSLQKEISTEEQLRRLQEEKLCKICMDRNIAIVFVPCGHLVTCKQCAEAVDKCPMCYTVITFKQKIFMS

Sequence of Dihydroorotate dehydrogenase (quinone), mitochondrial (Plasmodium falciparum (isolate 3D7)) (Q08210 whole entry, looked up): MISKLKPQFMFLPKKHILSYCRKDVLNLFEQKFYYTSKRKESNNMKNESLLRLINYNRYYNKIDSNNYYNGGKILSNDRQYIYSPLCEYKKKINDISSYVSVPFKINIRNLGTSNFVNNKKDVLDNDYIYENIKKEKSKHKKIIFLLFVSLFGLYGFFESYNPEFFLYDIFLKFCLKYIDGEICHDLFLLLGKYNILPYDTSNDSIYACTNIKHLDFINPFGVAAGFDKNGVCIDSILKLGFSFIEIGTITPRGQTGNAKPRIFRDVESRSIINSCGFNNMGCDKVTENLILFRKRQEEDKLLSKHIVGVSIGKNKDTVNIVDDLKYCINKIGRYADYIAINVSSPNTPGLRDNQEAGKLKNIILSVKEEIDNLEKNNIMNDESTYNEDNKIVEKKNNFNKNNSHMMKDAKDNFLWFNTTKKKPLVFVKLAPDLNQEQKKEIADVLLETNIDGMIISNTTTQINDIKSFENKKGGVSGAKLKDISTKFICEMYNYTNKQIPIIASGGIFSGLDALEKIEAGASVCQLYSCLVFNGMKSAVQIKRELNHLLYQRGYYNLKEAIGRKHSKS

| SMILES | z-score [1] | z-score [2] | z-score [3] | z-score [4] | z-score [5] | z-score [6] | z-score [7] | z-score [8] | z-score [9] | z-score [10] | z-score [11] | z-score [12] | z-score [13] | composite z-score [14] | z-score [15] | z-score [16] | z-score [17] | z-score [18] | z-score [19] | composite z-score [20] |
| --- | --- | --- | --- | --- | --- | --- | --- | --- | --- | --- | --- | --- | --- | --- | --- | --- | --- | --- | --- | --- |
| O=C1OCCC=C[C@H]2OC34C=CCN(c5ccc6ccccc6c5)C(=O)[C@H]3N(CCCCCO)C(=O)[C@@H]4C12 (stereo not given in full) | 0.32 | -0.691 | 1.84 | 1.35 | 0.0492 | 1.53 | -0.279 (inactive) | -0.0802 | -0.0576 | 0.384 (inactive) | 1.32 | -0.805 (inactive) | 0.835 (inactive) | -0.556 (inactive) | 0.357 (inactive) | -0.403 (inactive) | 1.61 (inactive) | 1.74 (inactive) | 1.28 | -0.174 |
| O=C1O[C@@H](c2ccccc2)[C@@H](c2ccccc2)N2[C@@H](c3ccc(OCCO)cc3)[C@]3(C(=O)Nc4ccccc43)[C@@H](C(=O)Nc3nc4ccccc4s3)[C@H]12 | -0.328 | -0.343 | 0.27 | -0.829 | -1.17 | -3.31 | 2.07 (inactive) | -1.05 | -1.86 | -1.4 (inactive) | -0.489 | 0.0135 (inactive) | -1.52 (inactive) | -0.308 (inactive) | 3.18 (inactive) | 1.97 (inactive) | -0.595 (inactive) | 0.29 (inactive) | -1.55 | 0.148 |
| CC(C)(C)N1CC=CC23O[C@@H]4C=CCOC(=O)[C@@H]4[C@H]2C(=O)N(CCCCCO)[C@@H]3C1=O (stereo not given in full) | -0.52 | 0.468 | -0.542 | -0.341 | 0.606 | -0.667 | -0.173 (inactive) | 0.828 | 0.388 | -1.08 (inactive) | -0.308 | 0.285 (inactive) | -0.728 (inactive) | -0.0531 (inactive) | 0.0962 (inactive) | -0.0325 (inactive) | -1.09 (inactive) | -1.2 (inactive) | -0.867 | 0.333 |
| CCN(CC)c1ccc(N2CC=CC34O[C@@H]5C=CCCOC(=O)C5[C@H]3C(=O)N(CCCCCO)[C@@H]4C2=O)cc1 (stereo not given in full) | 1.69 | 0.132 | 1.08 | 1.39 | -0.0513 | 1.65 | 1.27 (inactive) | 0.589 | 0.84 | 1.62 (inactive) | 1.72 | -0.8 (inactive) | 0.974 (inactive) | -0.644 (inactive) | 0.165 (inactive) | -0.866 (inactive) | 2.21 (inactive) | 2.23 (inactive) | 1.16 | 0.354 |
| C=CCN1C(=O)[C@]2(O[C@H](CCO)[C@@H]([Si](C)(C)c3ccc(OC)cc3)[C@@H]2C)c2cc(NC(=O)[C@H](C)O)ccc21 | -1.18 | 0.449 | -1.92 | -2.85 | -4.33 | -1.55 | -0.612 (inactive) | -1.03 | -0.061 | -0.848 (inactive) | -0.646 | -0.151 (inactive) | -1.43 (inactive) | 0.235 (inactive) | 0.0943 (inactive) | 2.79 (inactive) | -0.483 (inactive) | -0.955 (inactive) | -2.8 | 0.0223 |
| O=C(CS)NCCCCCCNC(=O)[C@H]1C[C@H]2C(=O)NCC(=O)N2[C@H]1c1ccc(O)cc1 | 0.324 | 0.277 | 0.555 | -0.31 | 0.325 | -0.32 | -0.607 (inactive) | -0.645 | -0.459 | -0.27 (inactive) | -0.0808 | 0.309 (inactive) | -0.722 (inactive) | -0.864 (inactive) | 0.395 (inactive) | -0.14 (inactive) | -0.389 (inactive) | -0.405 (inactive) | -0.521 | 0.102 |
| O=C1O[C@H](c2ccccc2)[C@H](c2ccccc2)N2[C@H]1[C@@H](C(=O)NC[C@H](O)c1ccccc1)[C@]1(C(=O)Nc3ccc(C#CCCO)cc31)[C@H]2c1ccc(O)cc1 | 0.102 | 1.09 | -0.975 | 0.245 | -0.155 | -0.72 | 0.0782 (inactive) | 0.626 | 0.000313 | 0.024 (inactive) | -0.0297 | 0.047 (inactive) | -0.0226 (inactive) | -1.4 (inactive) | 0.432 (inactive) | 0.117 (inactive) | -0.568 (inactive) | -0.982 (inactive) | -0.186 | 0.133 |
| O=C1O[C@H](c2ccccc2)[C@H](c2ccccc2)N2[C@H]1[C@@H](C(=O)O)[C@]1(C(=O)Nc3ccc(C#CC4(O)CCCCCC4)cc31)[C@H]2c1ccc(OCCO)cc1 | 0.82 | 0.287 | 0.293 | -1.99 | -0.216 | -1.82 | -1.07 (inactive) | -0.559 | -0.683 | -0.0693 (inactive) | 0.246 | -0.495 (inactive) | -0.249 (inactive) | -4.61 (inactive) | 1.07 (inactive) | 2.12 (inactive) | -0.184 (inactive) | -0.151 (inactive) | -0.317 | -0.0181 |
